Experimental findings from ChEMBL document CHEMBL3988442, “University of Dundee, Small-Polar-MMV Screening Library” (2021) are described below.

For some of these results: Potency and affinity values are given separately.

Set-up in all cases: scale not given: direction of the effect not stated beside the values
The target in assay [1] is Protein translocase subunit SecA (Escherichia coli (strain K12)) (UniProt P10408). Nature of the assay: Assay to Identify E. coli SecA ATPase Inhibitors. The class given is functional. The following applies: 30 µM.
Assay [2] has as its target T1, Ubiquitin-activating enzyme e1, putative (Leishmania donovani (strain BPK282A1)) (UniProt E9BSI1).
T1 sequence (whole entry): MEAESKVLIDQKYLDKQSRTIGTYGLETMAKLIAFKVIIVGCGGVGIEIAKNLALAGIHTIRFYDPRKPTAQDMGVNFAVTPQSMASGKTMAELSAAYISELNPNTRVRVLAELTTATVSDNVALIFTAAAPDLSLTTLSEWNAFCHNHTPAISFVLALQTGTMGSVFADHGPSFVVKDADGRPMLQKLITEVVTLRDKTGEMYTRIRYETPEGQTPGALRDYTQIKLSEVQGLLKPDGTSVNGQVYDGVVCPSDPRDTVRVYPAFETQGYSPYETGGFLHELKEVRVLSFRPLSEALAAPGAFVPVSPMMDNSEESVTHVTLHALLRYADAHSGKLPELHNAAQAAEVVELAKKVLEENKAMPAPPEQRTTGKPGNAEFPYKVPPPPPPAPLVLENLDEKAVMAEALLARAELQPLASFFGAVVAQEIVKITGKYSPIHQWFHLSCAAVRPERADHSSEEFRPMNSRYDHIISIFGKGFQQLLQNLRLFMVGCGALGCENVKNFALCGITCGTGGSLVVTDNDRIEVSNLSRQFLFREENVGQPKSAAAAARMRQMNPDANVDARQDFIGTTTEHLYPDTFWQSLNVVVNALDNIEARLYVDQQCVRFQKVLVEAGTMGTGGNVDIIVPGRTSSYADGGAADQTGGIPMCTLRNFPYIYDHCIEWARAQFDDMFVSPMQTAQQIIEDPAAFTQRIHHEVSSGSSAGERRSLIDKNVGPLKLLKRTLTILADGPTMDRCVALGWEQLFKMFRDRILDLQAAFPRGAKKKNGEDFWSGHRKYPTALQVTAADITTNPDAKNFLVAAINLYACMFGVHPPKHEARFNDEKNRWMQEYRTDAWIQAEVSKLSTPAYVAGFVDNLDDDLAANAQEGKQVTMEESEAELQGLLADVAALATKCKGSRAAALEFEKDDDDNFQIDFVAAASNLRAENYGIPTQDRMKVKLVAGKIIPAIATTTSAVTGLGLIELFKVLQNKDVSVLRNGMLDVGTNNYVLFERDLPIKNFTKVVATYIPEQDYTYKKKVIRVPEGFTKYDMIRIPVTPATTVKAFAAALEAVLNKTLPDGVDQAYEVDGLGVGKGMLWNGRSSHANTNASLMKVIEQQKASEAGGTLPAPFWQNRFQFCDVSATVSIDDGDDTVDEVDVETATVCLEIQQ
The assay can be described thus: Leishmania donovani Ubiquitin Activating Enzyme (LdE1). The class given is functional. Particulars: 30 µM.

The target of assay [3] is AMP-activated protein kinase, AMPK (Homo sapiens) (UniProt P54646+O43741+P54619+Q9UGJ0+Q9Y478+Q13131+Q9UGI9). The assay can be described thus: AMP-dependent Kinase enzyme assay. An in vitro enzyme assay that detects ADP turnover that is directly proportional to AMPK activity. This uses naive AMPK that is activated during the assay with MK-8722. The class given is functional. Particulars: 30 µM.

The target of assay [4] is Sialic acid-binding Ig-like lectin 9 (Homo sapiens) (UniProt Q9Y336). Nature of the assay: Hs-Siglec9 ALPHAscreen SOP 20170721. Particulars: 10 µM. A general note: Bead proximity is the source of the signal in Alpha formats.
The test system of assay [5] is Trypanosoma cruzi. The assay can be described thus: Trypanosoma cruzi phosphomannomutase and mannose-1-phosphate guanylyltransferase assay. In kind it is functional. The following applies: 10 µM.
Assay [6] concerns the target T2, Arginase-2, mitochondrial (Homo sapiens) (UniProt P78540).
T2 sequence (whole entry): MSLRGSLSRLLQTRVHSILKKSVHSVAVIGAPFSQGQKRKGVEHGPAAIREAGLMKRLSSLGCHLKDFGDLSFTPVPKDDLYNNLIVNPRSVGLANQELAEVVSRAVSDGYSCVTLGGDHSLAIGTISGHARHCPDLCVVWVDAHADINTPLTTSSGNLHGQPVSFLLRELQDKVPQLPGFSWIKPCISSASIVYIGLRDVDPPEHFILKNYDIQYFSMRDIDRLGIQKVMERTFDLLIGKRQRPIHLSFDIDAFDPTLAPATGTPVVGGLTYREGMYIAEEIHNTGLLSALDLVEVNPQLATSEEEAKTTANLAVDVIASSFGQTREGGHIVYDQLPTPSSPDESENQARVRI
The assay can be described thus: in vitro enzyme assay to detect the production of urea directly proportional to the activity of Arginase II. Also: in the data most compounds retested in dose-response had high values. In kind it is functional. Particulars: 33.3 µM.

For assay [7], the target named is T3, Proteasome subunit beta (Trypanosoma cruzi) (UniProt O96673).
T3 sequence (whole entry): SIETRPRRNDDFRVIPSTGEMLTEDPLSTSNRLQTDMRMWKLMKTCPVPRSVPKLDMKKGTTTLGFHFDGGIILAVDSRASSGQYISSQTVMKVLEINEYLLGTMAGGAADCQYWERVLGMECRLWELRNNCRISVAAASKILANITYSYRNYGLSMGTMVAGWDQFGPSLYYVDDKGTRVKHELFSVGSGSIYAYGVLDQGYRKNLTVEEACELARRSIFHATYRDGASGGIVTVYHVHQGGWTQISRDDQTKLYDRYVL
Nature of the assay: Trypanosoma cruzi proteasome chymotrypsin-like activity (TcProtChymo) assay. Also: in the data most compounds retested in dose-response had high values. In kind it is functional. The following applies: 9.37 µM.

The species named for assay [8] is Homo sapiens. The assay can be described thus: To identify inhibition of the IFN signalling (Jak-Stat) pathway via expression of an eGFP reporter gene under the control of an IFN-stimulated response element (ISRE) containing MxA promoter. The class given is functional. The following applies: 30 µM. A general note: A reporter such as luciferase makes a cellular process visible.

Assay [9] concerns the target T4, Tyrosyl-tRNA synthetase, putative (Trypanosoma cruzi (strain CL Brener)) (UniProt Q4DSP6).
T4 sequence (whole entry): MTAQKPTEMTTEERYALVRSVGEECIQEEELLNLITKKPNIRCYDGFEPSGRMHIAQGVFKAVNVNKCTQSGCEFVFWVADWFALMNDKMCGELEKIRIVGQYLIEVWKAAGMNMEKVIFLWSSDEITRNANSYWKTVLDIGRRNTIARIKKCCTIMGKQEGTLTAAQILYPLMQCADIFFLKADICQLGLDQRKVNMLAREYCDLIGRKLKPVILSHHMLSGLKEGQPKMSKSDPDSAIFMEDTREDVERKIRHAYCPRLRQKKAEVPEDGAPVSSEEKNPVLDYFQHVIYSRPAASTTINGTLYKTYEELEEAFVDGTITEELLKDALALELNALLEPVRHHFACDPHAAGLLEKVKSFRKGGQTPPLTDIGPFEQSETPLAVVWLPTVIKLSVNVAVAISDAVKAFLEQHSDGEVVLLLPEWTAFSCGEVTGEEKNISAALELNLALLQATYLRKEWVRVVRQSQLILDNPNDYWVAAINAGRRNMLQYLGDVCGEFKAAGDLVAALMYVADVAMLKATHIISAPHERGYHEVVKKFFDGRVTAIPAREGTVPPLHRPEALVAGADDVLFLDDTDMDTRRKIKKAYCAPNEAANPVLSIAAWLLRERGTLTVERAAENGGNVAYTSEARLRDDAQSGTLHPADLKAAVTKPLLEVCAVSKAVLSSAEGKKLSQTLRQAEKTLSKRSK
Nature of the assay: Trypanosoma cruzi tyrosyl tRNA synthetase (TcYRS) _High Tyrosine SOP. Also: in the data most compounds retested in dose-response had high values. In kind it is functional. Particulars: 30 µM.

The target in assay [10] is T4, Tyrosyl-tRNA synthetase, putative (Trypanosoma cruzi (strain CL Brener)). The assay can be described thus: Trypanosoma cruzi tyrosyl tRNA synthetase (TcYRS) SOP. In kind it is functional. Particulars: 30 µM.
Assay [11] deals with Chromo domain-containing protein 1 (Saccharomyces cerevisiae (strain ATCC 204508 / S288c) (Baker's yeast)) (UniProt P32657). The assay can be described thus: ScCHD-1 Enzyme Inhibition Assay. Also: in the data most compounds retested in dose-response had high values. The class given is functional. Particulars: 30 µM.
Sequence of Chromo domain-containing protein 1 (Saccharomyces cerevisiae (strain ATCC 204508 / S288c) (Baker's yeast)) (P32657 whole entry, the tested form may be a part): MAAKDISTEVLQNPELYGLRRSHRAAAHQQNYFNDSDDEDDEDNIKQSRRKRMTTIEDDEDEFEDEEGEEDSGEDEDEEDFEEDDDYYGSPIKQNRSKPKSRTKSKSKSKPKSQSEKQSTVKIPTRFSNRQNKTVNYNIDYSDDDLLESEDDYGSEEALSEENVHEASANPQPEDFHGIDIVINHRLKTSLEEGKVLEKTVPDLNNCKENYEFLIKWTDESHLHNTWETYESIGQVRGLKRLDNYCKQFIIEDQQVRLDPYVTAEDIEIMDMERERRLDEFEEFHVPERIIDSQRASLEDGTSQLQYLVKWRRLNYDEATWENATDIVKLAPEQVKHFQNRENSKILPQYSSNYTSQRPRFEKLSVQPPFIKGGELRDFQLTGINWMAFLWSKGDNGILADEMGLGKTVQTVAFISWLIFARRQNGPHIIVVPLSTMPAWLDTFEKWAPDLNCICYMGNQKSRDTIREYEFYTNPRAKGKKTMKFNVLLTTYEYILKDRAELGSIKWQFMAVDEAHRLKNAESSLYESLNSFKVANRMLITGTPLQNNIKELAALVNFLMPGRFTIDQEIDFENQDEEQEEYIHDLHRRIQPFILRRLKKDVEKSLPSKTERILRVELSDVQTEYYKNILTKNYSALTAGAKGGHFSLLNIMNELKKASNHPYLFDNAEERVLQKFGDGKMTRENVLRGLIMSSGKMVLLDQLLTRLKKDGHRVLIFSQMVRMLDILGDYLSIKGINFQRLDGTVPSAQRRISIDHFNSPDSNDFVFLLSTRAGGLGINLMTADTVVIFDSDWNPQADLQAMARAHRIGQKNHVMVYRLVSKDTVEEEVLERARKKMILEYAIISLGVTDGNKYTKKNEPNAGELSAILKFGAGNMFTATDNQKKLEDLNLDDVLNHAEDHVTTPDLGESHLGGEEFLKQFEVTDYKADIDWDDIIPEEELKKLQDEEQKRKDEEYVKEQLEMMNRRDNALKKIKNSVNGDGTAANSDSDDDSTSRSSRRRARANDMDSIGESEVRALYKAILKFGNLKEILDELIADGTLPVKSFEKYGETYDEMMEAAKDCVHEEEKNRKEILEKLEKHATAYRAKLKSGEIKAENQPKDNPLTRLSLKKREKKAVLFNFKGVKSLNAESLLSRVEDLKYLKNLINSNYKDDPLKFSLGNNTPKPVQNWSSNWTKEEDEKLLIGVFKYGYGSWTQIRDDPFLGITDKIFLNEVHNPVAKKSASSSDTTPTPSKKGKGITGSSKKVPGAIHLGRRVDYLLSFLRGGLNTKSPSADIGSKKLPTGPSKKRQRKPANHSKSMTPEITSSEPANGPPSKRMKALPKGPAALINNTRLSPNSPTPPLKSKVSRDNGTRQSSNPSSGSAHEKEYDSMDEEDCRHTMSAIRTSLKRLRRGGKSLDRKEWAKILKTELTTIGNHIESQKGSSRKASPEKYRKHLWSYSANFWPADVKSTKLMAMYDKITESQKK

Sequence of Sialic acid-binding Ig-like lectin 9 (Homo sapiens) (Q9Y336 whole entry): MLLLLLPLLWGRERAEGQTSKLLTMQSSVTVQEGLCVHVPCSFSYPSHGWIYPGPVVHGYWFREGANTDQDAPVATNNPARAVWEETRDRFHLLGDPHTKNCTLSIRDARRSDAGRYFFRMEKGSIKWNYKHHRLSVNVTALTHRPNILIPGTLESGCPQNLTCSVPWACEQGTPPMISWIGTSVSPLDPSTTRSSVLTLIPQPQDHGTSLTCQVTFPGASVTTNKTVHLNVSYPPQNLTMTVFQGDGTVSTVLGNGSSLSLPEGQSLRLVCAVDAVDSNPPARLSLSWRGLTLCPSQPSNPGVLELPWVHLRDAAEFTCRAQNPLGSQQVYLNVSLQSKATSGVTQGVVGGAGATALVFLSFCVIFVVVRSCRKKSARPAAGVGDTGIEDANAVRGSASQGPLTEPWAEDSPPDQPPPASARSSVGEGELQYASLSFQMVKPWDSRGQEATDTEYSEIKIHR
Sequence of Protein translocase subunit SecA (Escherichia coli (strain K12)) (P10408 whole entry): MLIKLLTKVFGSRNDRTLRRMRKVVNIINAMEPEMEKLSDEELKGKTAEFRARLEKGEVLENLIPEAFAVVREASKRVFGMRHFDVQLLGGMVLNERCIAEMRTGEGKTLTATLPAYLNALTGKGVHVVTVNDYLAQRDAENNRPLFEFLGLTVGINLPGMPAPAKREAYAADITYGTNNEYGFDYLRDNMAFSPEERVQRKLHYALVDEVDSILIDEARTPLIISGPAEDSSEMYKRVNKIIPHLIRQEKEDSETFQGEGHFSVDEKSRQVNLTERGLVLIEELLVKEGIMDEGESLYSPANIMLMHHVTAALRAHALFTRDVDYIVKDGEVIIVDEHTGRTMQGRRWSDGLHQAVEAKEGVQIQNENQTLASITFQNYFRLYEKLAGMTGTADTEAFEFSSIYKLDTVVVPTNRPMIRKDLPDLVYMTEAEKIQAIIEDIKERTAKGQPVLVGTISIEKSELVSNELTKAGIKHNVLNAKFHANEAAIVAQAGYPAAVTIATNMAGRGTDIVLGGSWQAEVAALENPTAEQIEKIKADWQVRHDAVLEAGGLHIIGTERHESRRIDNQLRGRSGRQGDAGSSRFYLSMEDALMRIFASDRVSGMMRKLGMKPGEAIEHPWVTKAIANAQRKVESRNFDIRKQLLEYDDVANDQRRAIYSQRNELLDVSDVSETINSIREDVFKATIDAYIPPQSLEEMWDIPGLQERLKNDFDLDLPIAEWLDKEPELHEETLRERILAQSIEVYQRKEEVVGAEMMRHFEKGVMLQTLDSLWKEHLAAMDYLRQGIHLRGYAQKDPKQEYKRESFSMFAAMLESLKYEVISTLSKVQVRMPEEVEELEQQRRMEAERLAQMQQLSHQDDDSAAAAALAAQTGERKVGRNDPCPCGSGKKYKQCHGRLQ

For `CS(=O)(=O)NCC1CCCCN1C(=O)Nc1cccnc1N1CCCC1` (stereo unspecified), the Percent Effect was -15.1% in assay [1]; 13.2% in [2]; -38% in [3]; 3.6% in assay [4]; 7.89% in assay [5]; 0% in assay [6]. Moreover, the Percent Effect is 8.92% in assay [7]; 2.36% in [8]; 5.32% in [9]; 13% in assay [10]; -19.9% in [11].
For the compound `O=C(Cc1ccc(F)cc1)NCCNCC1CNc2ccnn2C1` (stereo unspecified), the Percent Effect in [1] was -1.32%; in assay [2] it was 18.9%; in assay [3], -4.44%; in assay [4], 24.8%; in assay [5], 10.8%; in [6], 10%. Moreover, the Percent Effect in assay [7] was 6.72%; in assay [8], 2.03%; in assay [9], 8.99%; in [10], 17.1%; in [11], -7.92%.
Consider `Cn1cc(CN2CCn3cc(CNC(=O)C4CCC4)nc3C2)cn1`, for which the Percent Effect in assay [1] was -3.67%; in assay [2] it was 5.33%; in [3], 4.55%; in assay [4], 2.73%; in [5] it was -0.386%; in assay [6], -31%. Besides, the Percent Effect was 7.69% in [7]; 0.15% in [8]; 7.29% in assay [9]; 12.5% in [10]; -8.18% in assay [11].
Regarding `Cc1cc(C)n(C2CN(CC(=O)N3CCOCC3)C2)n1`, the Percent Effect is -2.95% in assay [1]; 1.27% in assay [2]; 6.75% in assay [3]; 3.92% in [4]; 0.103% in assay [5]; 3.66% in assay [6]. Also, the Percent Effect was 11.2% in assay [7]; -2% in assay [8]; 10.4% in assay [9]; 7.59% in [10]; 0.125% in [11].
Turning to `Cc1cccc(CCC(=O)N2CCCC(c3cc(C(N)=O)[nH]n3)C2)c1` (stereo unspecified), the Percent Effect in [1] was -1.48%; in assay [2] it was -18.9%; in assay [3] it was 4.97%; in assay [4] it was 8.55%; in assay [5], 6.13%; in assay [6], -10%. Also, the Percent Effect in assay [7] is 0.36%; in [8] it was 9.14%; in [9], 0.493%; in assay [10] it was 11.1%; in [11] it was -8.73%.
On to `COCc1nn(C(C)C)c2c1CCN(Cc1ccc(C)s1)C2`, for which the Percent Effect in [1] was -2.06%; in [2], 2.74%; in assay [3], -1.91%; in assay [4], -1.63%; in [5], 0.198%; in assay [6], 5.99%. Besides, the Percent Effect is 7.62% in assay [7]; 1.17% in [8]; 2.08% in [9]; 3.7% in [10]; -2.29% in assay [11].
With `COc1ccc(C)cc1S(=O)(=O)NCC(c1cccn1C)N(C)C` (stereo unspecified), the Percent Effect in [1] is -6.79%; in assay [2], 8.22%; in assay [3], -12.1%; in assay [4], 2.18%; in assay [5], -5.49%; in [6], 1.36%. Besides, the Percent Effect in assay [7] was 12.2%; in [8] it was 6.68%; in assay [9], 5.38%; in assay [10], 10%; in assay [11] it was 104%.
Turning to `CC(C)NC(=O)N1CC[C@@H]2CN(Cc3cccc(Cl)c3)S(=O)(=O)[C@@H]2CC1`, the Percent Effect in assay [1] was -0.309%; in assay [2], 8%; in [3] it was 9.12%; in [4], -2.2%; in assay [5], -7.34%; in [6], -59.3%. Further, the Percent Effect in [7] is 13.5%; in [8], 35.6%; in assay [9], 0%; in assay [10], 10%; in assay [11], -7.22%.
For `Cc1nnc(NC(=O)NCc2ccc(N3CCN(C)CC3)nc2)s1`, the Percent Effect is -5% in [1]; 15.8% in assay [2]; -3.09% in assay [3]; -1.76% in [4]; -5.32% in [5]; -0.36% in assay [6]. Also, the Percent Effect in assay [7] is 13.6%; in assay [8] it was 3.4%; in [9] it was 5.42%; in assay [10] it was 18.5%; in assay [11], -9.38%.
Take `CC(C)NS(=O)(=O)c1cc(C(=O)O)cc(-c2ccccc2CN(C)C)c1`: the Percent Effect is -5.51% in assay [1]; 0% in assay [2]; -1.94% in assay [3]; -2.62% in assay [4]; -6.16% in [5]; 4.22% in assay [6]. The Percent Effect was 3% in assay [7]; 1.46% in [8]; 1.07% in assay [9]; 3.7% in assay [10]; -3.44% in assay [11].
As for `CCC1CN(CC(=O)N2CCC2)CCN1CCOC` (stereo unspecified), the Percent Effect in assay [1] is -2.71%; in assay [2], 13.5%; in [3] it was -12.7%; in [4], 13.2%; in assay [5], 3.49%; in [6] it was -8.82%. Besides, the Percent Effect is 7.03% in assay [7]; 1.78% in assay [8]; 8.37% in [9]; 28.4% in [10]; -9.71% in assay [11].
